Here are results for 32 compounds from PubChem BioAssay (Tox21).

Molecules are shown by their SMILES. Records with an inconclusive call do not appear. Calls of active or inactive are those of the source. Unless noted, calls follow the shape of the dose curve; as a rule, active = well fitted curve in the direction sought with a large enough effect in the repeat runs; inconclusive = weak or mixed curves; inactive = flat fitted curve, though single readings scatter.

Test [1] in a line: qHTS assay to test for compound auto fluorescence at 535 nm (green) in HEK293 cells (AID 720680). (qHTS replaces the single test concentration by a dilution series.)
The nature of test [2]: qHTS assay to test for compound auto fluorescence at 460 nm (blue) in HEK293 cell free culture (AID 720681). The method in brief:
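Compounds were added to cell-free DMEM with 10% FBS and fluorescence read directly. The blue channel used 405 nm excitation and 460 nm emission, with triamterene as the reference fluorophore.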

A short description of test [3]: qHTS assay to test for compound auto fluorescence at 590 nm (red) in HEK293 cell free culture (AID 720683). The method in brief: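 Cell-free wells of DMEM with 10% FBS received compound, and intrinsic fluorescence was read at excitation/emission 540/590 nm. Values expressed as equivalence to Rose Bengal sodium.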
A short description of test [4]: qHTS assay to test for compound auto fluorescence at 590 nm (red) in HepG2 cell free culture (AID 720684). The method in brief: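 Auto fluorescence equivalency versus Rose Bengal sodium, red channel Ex/Em 540/590 nm; compounds in cell-free MEM/10% FBS; DMSO vehicle control.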
The nature of test [5]: qHTS assay to test for compound auto fluorescence at 460 nm (blue) in HepG2 cell free culture (AID 720685). Summed up:
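Cell-free plates of MEM plus 10% FBS received 23 nL compound or DMSO vehicle; blue-channel (405/460 nm) intensity scored against triamterene as reference fluorophore.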

Test [6] in a line: qHTS assay to test for compound auto fluorescence at 535 nm (green) in HepG2 cell free culture (AID 720686).
A short description of test [7]: qHTS assay to test for compound auto fluorescence at 460 nm (blue) in HepG2 cells (AID 720687). Summed up: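 HepG2 cells in MEM with 10% FBS, attached overnight at 37 C, were exposed to compound or DMSO for 1 hr at 37 C, 5% CO2. Blue fluorescence was read at 405/460 nm, with triamterene as reference fluorophore.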
Test [8] can be described thus: qHTS assay to test for compound auto fluorescence at 535 nm (green) in HEK293 cell free culture (AID 720682). The method in brief:
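Read-out: 485/535 nm fluorescence intensity, calibrated against fluorescein. Medium only (DMEM + 10% FBS, no cells); test compound or DMSO vehicle added by pintool before plate reading.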

Test [9] has as its target Glucocorticoid receptor (Homo sapiens) (UniProt P04150). The test is described as follows: qHTS assay to identify small molecule agonists of the glucocorticoid receptor (GR) signaling pathway (AID 720691; active = well fitted activation curve with a large enough effect in the signal ratio in the repeat runs, not every such curve was filed as active; the % refers to the signal ratio). Summed up:
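HeLa GR-bla reporter line; cells pre-incubated 4 h, compound in DMSO 18 h at 37 C; LiveBLAzer B/G FRET substrate 2 h RT; fluorescence intensity read-out.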

Test [10] shares this target. The test is described as follows: qHTS assay to identify small molecule antagonists of the glucocorticoid receptor (GR) signaling pathway (AID 720692; active = well fitted inhibition curve with a large enough effect in the signal ratio in the repeat runs, not every such curve was filed as active; the % refers to the signal ratio; also: potency is read from the fitted curve at half-maximal effect). The method in brief: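 Read-out: beta-lactamase FRET substrate fluorescence, 2 h at room temperature, in HeLa cells stably carrying a GRE-driven bla reporter. Compounds were co-incubated with 5 nM dexamethasone agonist (final) for 18 h at 37 C.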

Chain of Glucocorticoid receptor (Homo sapiens) (P04150 whole entry, looked up): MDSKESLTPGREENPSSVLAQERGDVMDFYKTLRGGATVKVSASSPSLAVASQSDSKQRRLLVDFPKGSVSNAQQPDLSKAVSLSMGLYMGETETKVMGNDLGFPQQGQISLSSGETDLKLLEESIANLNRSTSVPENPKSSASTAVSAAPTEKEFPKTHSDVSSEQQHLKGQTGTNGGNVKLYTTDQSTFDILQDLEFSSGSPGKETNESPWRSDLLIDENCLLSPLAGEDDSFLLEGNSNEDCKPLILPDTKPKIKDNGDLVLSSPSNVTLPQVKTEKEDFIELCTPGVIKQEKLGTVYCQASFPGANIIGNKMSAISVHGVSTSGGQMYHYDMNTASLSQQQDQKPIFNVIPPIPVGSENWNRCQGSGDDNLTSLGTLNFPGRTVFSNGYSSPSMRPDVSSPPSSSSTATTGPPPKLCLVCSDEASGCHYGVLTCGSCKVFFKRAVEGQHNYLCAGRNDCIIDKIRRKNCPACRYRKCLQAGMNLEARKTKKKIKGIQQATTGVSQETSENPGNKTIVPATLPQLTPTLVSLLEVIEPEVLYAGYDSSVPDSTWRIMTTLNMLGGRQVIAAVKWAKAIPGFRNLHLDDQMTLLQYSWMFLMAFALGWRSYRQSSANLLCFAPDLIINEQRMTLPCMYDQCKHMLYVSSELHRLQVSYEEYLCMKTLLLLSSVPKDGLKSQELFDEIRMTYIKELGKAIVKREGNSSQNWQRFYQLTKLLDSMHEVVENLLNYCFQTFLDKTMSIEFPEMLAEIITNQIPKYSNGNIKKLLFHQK

With `Nc1c(Cl)cc(Cl)cc1[N+](=O)[O-]`, the outcome in test [1], in [3], in [4] and in test [6] was inactive. Besides, the Potency result in [2], in test [5] and in test [7] was “inactive” each time.
Turning to `CC(C)(C)C(O)/C=C/c1ccc2c(c1)OCO2` (configuration not stated), the Potency result in [2], in test [5] and in test [7] was “inactive” each time. Moreover, the result in [8], in [3], in test [4] and in test [6] was inactive.
For the compound `Nc1nc2ccc(OC(F)(F)F)cc2s1`, the compound was called inactive in test [1], in [3], in [4] and in [6]. For the same compound, the Potency entry in [2], in test [5], in [7] and in test [9] was “inactive” each time.
Consider `CCOCCC(=O)OCC`, for which the Potency entry in test [2], in [5] and in test [7] was “inactive” each time. In addition, the result in test [8], in test [3], in test [4] and in test [6] was inactive.
For the compound `FC(F)(F)C(F)(F)C(F)(F)C(F)(F)CCI`, the result in test [1], in [3], in test [4] and in test [6] was inactive. Also, the Potency entry in [2], in test [5], in test [7], in test [9] and in test [10] was “inactive” each time.
For `COc1ccc(C(=O)NCc2ccc(OCCN(C)C)cc2)cc1OC`, the outcome in [1], in test [3], in test [4] and in test [6] was inactive. For the same compound, the Potency result in [2], in [5], in test [7], in [9] and in test [10] was “inactive” in each case.
On to `[Cl][Nd]([Cl])[Cl]`, for which the compound was called inactive in test [1] and in test [6]. Further, the Potency entry in test [2], in test [5], in [7], in test [9] and in test [10] was “inactive” in each case.
In the case of `CCCCC[C@H](O)/C=C/[C@H]1[C@H](O)CC(=O)[C@@H]1C/C=C\CCCC(=O)O`, the compound was classed as inactive in test [1], in test [3], in [4] and in test [6]. The Potency entry in [2], in test [5], in test [7] and in [9] was “inactive” in each case.
With `CCCCCC`, the compound was called inactive in [1], in test [3], in test [4] and in test [6]. Further, the Potency result in test [2], in test [5], in test [7], in test [9] and in test [10] was “inactive” each time.
Consider `O=C(Nc1ccc(C(=O)O)c(O)c1)c1ccccc1`, for which the Potency result in [2], in test [5] and in test [7] was “inactive” each time. Further, the compound was classed as inactive in [8], in test [3], in [4] and in [6].
As for `CC(C)(O)c1coc(S(=O)(=O)NC(=O)Nc2c3c(cc4c2CCC4)CCC3)c1`, the compound was called inactive in test [1], in test [3], in test [4] and in test [6]. Moreover, the Potency result in test [2], in test [5], in test [7], in [9] and in test [10] was “inactive” throughout.
With `CSSc1ccoc1C`, the compound was classed as inactive in [1], in test [3], in test [4] and in [6]. For the same compound, the Potency result in [2], in test [5], in test [7] and in test [9] was “inactive” in each case.
As to `CCCOC(=O)c1c(Cl)c(Cl)c(Cl)c(Cl)c1C(=O)OCCC`, the compound was classed as inactive in test [1], in [3], in test [4] and in [6]. The Potency result in [2], in [5], in test [7], in test [9] and in test [10] was “inactive” throughout.
Regarding `O=C(O)/C=C/c1ccc(O)c(O)c1`, the result in test [1], in test [8], in test [3], in test [4] and in test [6] was inactive. Besides, the Potency entry in test [5], in test [7], in [9] and in test [10] was “inactive” throughout.
Consider `Nc1ccc(S(=O)(=O)NCc2ccccc2)cc1`, for which the compound was classed as inactive in [1], in test [3], in test [4] and in test [6]. The Potency entry in test [2], in test [5], in test [7], in [9] and in test [10] was “inactive” throughout.
In the case of `O=[N+]([O-])C1(Br)COCOC1`, the compound was called inactive in test [1], in [3], in test [4] and in [6]. In addition, the Potency result in [2], in test [5] and in [7] was “inactive” each time.
`O=C(C(=O)c1ccco1)c1ccco1`: the result in test [1], in test [3], in [4] and in test [6] was inactive. In addition, the Potency result in test [2], in test [5], in test [7], in [9] and in test [10] was “inactive” in each case.
For `Cc1ccc2c(c1)CCCN2`, the compound was classed as inactive in [1], in test [3], in test [4] and in test [6]. In addition, the Potency entry in [2], in [5], in test [7], in test [9] and in test [10] was “inactive” each time.
On to `C=Cc1ccc(OC(C)=O)cc1`, for which the result in test [1], in test [3], in [4] and in test [6] was inactive. In addition, the Potency result in test [2], in test [5], in test [7], in test [9] and in [10] was “inactive” throughout.
`CC(C)CC(O)CC(C)C`: the compound was classed as inactive in [1], in [4] and in test [6]. Also, the Potency entry in test [2], in test [5], in test [7], in [9] and in test [10] was “inactive” each time.
`COc1ccc(N)c([N+](=O)[O-])c1`: the result in test [1], in test [3], in test [4] and in test [6] was inactive. Also, the Potency result in test [2], in test [5], in test [7], in [9] and in [10] was “inactive” each time.
`CC(C)N(C)C`: the outcome in test [1], in test [3], in [4] and in test [6] was inactive. For the same compound, the Potency entry in test [2], in test [5], in test [7], in test [9] and in test [10] was “inactive” each time.
Take `O=C(O)c1cc(Cl)cc(Cl)c1O`: the outcome in [1], in test [3], in test [4] and in [6] was inactive. Besides, the Potency result in test [2], in [5] and in test [7] was “inactive” in each case.
Take `COC(=O)C1=C(C)NC(C)=C(C(=O)OC(C)(C)CN(C)CCC(c2ccccc2)c2ccccc2)C1c1cccc([N+](=O)[O-])c1` (configuration not stated): the compound was called inactive in test [1], in test [3], in test [4] and in [6]. For the same compound, the Potency entry in test [2], in test [5], in [7] and in [9] was “inactive” each time. For the same compound, the Potency in [10] is 6.74 µM (active).
Regarding `O=C(O)CN1C(=O)c2cccc3cccc(c23)C1=O`, the result in test [1], in test [3], in [4] and in [6] was inactive. The Potency entry in test [2], in [5] and in test [7] was “inactive” in each case.
Turning to `CC(=O)OCC1=C(C(=O)O)N2C(=O)[C@@H](NC(=O)CSc3ccncc3)[C@H]2SC1`, the result in test [1], in [3] and in [6] was inactive. Further, the Potency entry in test [2], in test [5], in test [7] and in [9] was “inactive” in each case.
On to `COC(C)(C)OC`, for which the compound was called inactive in test [1], in test [4] and in [6]. Also, the Potency result in test [2], in test [5] and in test [7] was “inactive” throughout.
As for `O=P(O)(O)Oc1ccccc1`, the outcome in test [1], in [4] and in [6] was inactive. Moreover, the Potency result in test [2], in test [5], in [7], in test [9] and in test [10] was “inactive” throughout.
Turning to `CCCCCCC(CO)CCCC` (configuration not stated), the compound was classed as inactive in test [1], in test [3], in [4] and in test [6]. Besides, the Potency result in [2], in test [5], in [7] and in test [9] was “inactive” in each case.
In the case of `CO[C@@H]1[C@@H](OC)[C@H](C)[C@@](O)(CC(=O)O)O[C@H]1[C@H](C)[C@H]1O[C@@]2(CC[C@@](C)([C@H]3CC[C@@](C)([C@@H]4O[C@@H]([C@H]5O[C@](C)(O)[C@H](C)C[C@@H]5C)C[C@@H]4OC4C[C@H](OC)[C@@H](OC)[C@H](C)O4)O3)O2)C[C@H](O)[C@H]1C` (some centres not stated), the compound was classed as inactive in [1], in test [3] and in [6]. Moreover, the Potency entry in [2], in [5], in test [7] and in [9] was “inactive” each time.
As to `CC1C(C)(C)C2=C(C(=O)CCC2)C1(C)C` (configuration not stated), the call in test [1], in test [3], in test [4] and in [6] was inactive. The Potency result in test [2], in [5], in test [7], in test [9] and in test [10] was “inactive” in each case.
Consider `CCCCCCC(O)CCOC(C)=O` (configuration not stated), for which the compound was called inactive in test [1], in [3], in [4] and in test [6]. Besides, the Potency result in test [2], in test [5] and in test [7] was “inactive” in each case.
